PubChem BioAssay (NCATS)
Results filed as inconclusive are left out. Active and inactive are the calls of the source. Calls follow the shape of the dose curve; as a rule, active = well fitted inhibition curve with a large enough effect; inconclusive = small, poorly fitted or top-dose-only effect; inactive = flat fitted curve, though single readings scatter. Where a SMILES comes first, the peptide text is derived from it. Bridges are numbered along the chain shown (N, C = ends). [ ]: non-standard residue; d: D form. hArg = N=C(N)NCCCC[C@H](N)C(=O)O; Mpa = O=C(O)CCS

Experiments:
PAD = assay: qHTS profiling for inhibitors of Plasmodium falciparum proliferation (AID 504749); also: potency is read from the fitted curve at half-maximal effect; details: P. falciparum in erythrocytes, SYBR Green DNA, 72 h; series mostly up to 28.7 µM
Outline: (§1)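 Infected RBCs, 0.3% parasitemia/2.5% Hct final; cpd 72 h, 37 C, 5% CO2; lysis buffer with saponin/triton/SYBR Green I, o/n RT dark; FI 485/535; norm. to artemisinin (0.29 uM) and DMSO.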

PC15 = assay: as above; details: P. falciparum in erythrocytes, SYBR Green DNA, 72 h; series mostly up to 28.7 µM
Outline: as §1

PC26 = assay: as above; details: P. falciparum in erythrocytes, SYBR Green DNA, 72 h; series mostly up to 28.7 µM
Outline: as §1

PC49 = assay: as above; details: P. falciparum in erythrocytes, SYBR Green DNA, 72 h; series mostly up to 28.7 µM
Outline: as §1

SC27B = assay: as above; details: P. falciparum in erythrocytes, SYBR Green DNA, 72 h; series mostly up to 28.7 µM
Outline: as §1

TAB109 = assay: as above; details: P. falciparum in erythrocytes, SYBR Green DNA, 72 h; series mostly up to 28.7 µM
Outline: as §1

TAB113 = assay: as above; details: P. falciparum in erythrocytes, SYBR Green DNA, 72 h; series mostly up to 28.7 µM
Outline: as §1

TAB165 = assay: as above; details: P. falciparum in erythrocytes, SYBR Green DNA, 72 h; series mostly up to 28.7 µM
Outline: as §1

W2 = assay: as above; details: P. falciparum in erythrocytes, SYBR Green DNA, 72 h; series mostly up to 28.7 µM
Outline: as §1

CRL-7250 = normal cell line; assay: Cytotoxic Profiling of Annotated Libraries Using Quantitative High-Throughput Screening (AID 1296008); details: Five cell lines viability, CellTiter-Glo ATP luminescence, 48-72 h; hits give low values; as to max response: % is scaled to controls: 0 for no effect and ±100 for the full control effect
Outline: (§2)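 Cytotoxicity was measured as CellTiter-Glo ATP luminescence, read after 10 min at room temperature. Compound treatment of the cells lasted 48 or 72 hr at 37 degrees Celsius in a qHTS format.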

HEK293 = assay: as above; details: Five cell lines viability, CellTiter-Glo ATP luminescence, 48-72 h; hits give low values
Outline: as §2

HaCat [1] = assay: as above; details: Five cell lines viability, CellTiter-Glo ATP luminescence, 48-72 h; hits give low values
Outline: as §2

KB-3-1 = assay: as above; details: Five cell lines viability, CellTiter-Glo ATP luminescence, 48-72 h, hits give low values
Outline: as §2

NIH3T3 = assay: as above; details: Five cell lines viability, CellTiter-Glo ATP luminescence, 48-72 h; hits give low values
Outline: as §2

HACAT [2] = assay: qHTS assay to identify novel small-molecules to repurpose for Merkel cell carcinoma treatment (AID 1296009); details: MCC and control cell lines, CellTiter-Glo viability, 72 h; at 44.8 µM (top of the series) unless noted
Outline: (§3)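 72 hr, 37 degree celsius; NPC 8-pt / MIPE 11-pt dose response; compound pinned in DMSO; CellTiter-Glo, 10 min RT, luminescence; normalized to no-cell and DMSO controls.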

MCC-13 = assay: as above; details: MCC and control cell lines, CellTiter-Glo viability, 72 h; series mostly up to 46 µM
Outline: as §3

MCC-26 = assay: as above; details: MCC and control cell lines, CellTiter-Glo viability, 72 h; series mostly up to 46 µM
Outline: as §3

MKL-1 = assay: as above; details: MCC and control cell lines, CellTiter-Glo viability, 72 h; series mostly up to 46 µM
Outline: as §3

MKL-2 = assay: as above; details: MCC and control cell lines, CellTiter-Glo viability, 72 h; series mostly up to 46 µM
Outline: as §3
Also: nearly all actives have a fitted effect of over 60% in size.

Cc1c(Cn2ccnc2)c2ccccc2n1CCC(=O)O
inactive: Potency (PAD) | Potency (PC15) | Potency (PC26) | Potency (PC49) | Potency (SC27B) | Potency (TAB109) | Potency (TAB113) | Potency (TAB165) | Potency (W2) | max response (CRL-7250) 0.62% | max response (HEK293) 1.95% | outcome (HaCat [1]) | max response (KB-3-1) -18.7% | max response (NIH3T3) 3.45% | outcome (HACAT [2]) | outcome (MCC-13) | outcome (MCC-26) | outcome (MKL-1) | outcome (MKL-2)

O=C(O)c1ccccc1OP(=O)(O)O
inactive: Potency (PAD) | Potency (PC15) | Potency (PC26) | Potency (PC49) | Potency (SC27B) | Potency (TAB109) | Potency (TAB113) | Potency (TAB165) | Potency (W2) | max response (CRL-7250) 3.34% | max response (HEK293) 2.49% | outcome (HaCat [1]) | max response (KB-3-1) 12.4% | max response (NIH3T3) 3.2% | outcome (HACAT [2]) | outcome (MCC-13) | outcome (MCC-26) | outcome (MKL-1) | outcome (MKL-2)

O=C(/C=C/c1ccccc1)OCc1ccccc1
inactive: Potency (PAD) | Potency (PC15) | Potency (PC26) | Potency (PC49) | Potency (SC27B) | Potency (TAB109) | Potency (TAB113) | Potency (TAB165) | Potency (W2) | max response (CRL-7250) 1.75% | max response (HEK293) -4.12% | outcome (HaCat [1]) | max response (KB-3-1) 21.2% | max response (NIH3T3) -4.12% | outcome (HACAT [2]) | outcome (MCC-13) | outcome (MCC-26) | outcome (MKL-1) | outcome (MKL-2)

CCc1nnc(NS(=O)(=O)c2ccc(N)cc2)s1
inactive: Potency (PAD) | Potency (PC15) | Potency (PC26) | Potency (PC49) | Potency (SC27B) | Potency (TAB109) | Potency (TAB113) | Potency (TAB165) | Potency (W2) | max response (CRL-7250) 4.08% | max response (HEK293) -0.578% | outcome (HaCat [1]) | max response (KB-3-1) 7.07% | max response (NIH3T3) 3.74% | outcome (HACAT [2]) | outcome (MCC-13) | outcome (MCC-26) | outcome (MKL-1) | outcome (MKL-2)

COC(=O)c1ccc(O)cc1
inactive: Potency (PAD) | Potency (PC15) | Potency (PC26) | Potency (PC49) | Potency (SC27B) | Potency (TAB109) | Potency (TAB113) | Potency (TAB165) | Potency (W2) | max response (CRL-7250) 1% | max response (HEK293) 3.26% | outcome (HaCat [1]) | max response (KB-3-1) 0.911% | outcome (NIH3T3) | outcome (HACAT [2]) | outcome (MCC-13) | outcome (MCC-26) | outcome (MKL-1) | outcome (MKL-2)

O=C(O)Cn1c(C(=O)Nc2nc(-c3ccccc3Cl)cs2)cc2ccccc21
inactive: Potency (PAD) | Potency (PC15) | Potency (PC26) | Potency (PC49) | Potency (SC27B) | Potency (TAB109) | Potency (TAB113) | Potency (TAB165) | Potency (W2) | outcome (CRL-7250) | max response (HEK293) -5.16% | outcome (HaCat [1]) | max response (KB-3-1) -7.98% | outcome (NIH3T3) | outcome (HACAT [2]) | outcome (MCC-13) | outcome (MCC-26) | outcome (MKL-1) | outcome (MKL-2)

CC(CN(C)C)C(C)(O)Cc1ccc(Cl)cc1 (stereo not given)
inactive: Potency (PAD) | Potency (PC15) | outcome (CRL-7250) | max response (HEK293) 3.34% | outcome (HaCat [1]) | max response (KB-3-1) 6.05% | outcome (NIH3T3) | outcome (HACAT [2]) | outcome (MCC-13) | outcome (MCC-26) | outcome (MKL-1) | outcome (MKL-2)
active: Potency (W2) 2390 nM

NC(=O)[C@@H]1CSSCCC(=O)N[C@@H](CCCCN=C(N)N)C(=O)NCC(=O)N[C@@H](CC(=O)O)C(=O)N[C@@H](Cc2c[nH]c3ccccc23)C(=O)N2CCC[C@H]2C(=O)N1 ([Mpa][hArg]GDWPC-NH2; disulfide 1-7)
inactive: Potency (PAD) | Potency (PC15) | Potency (PC26) | Potency (PC49) | Potency (SC27B) | Potency (TAB109) | Potency (TAB113) | Potency (TAB165) | Potency (W2) | outcome (CRL-7250) | max response (HEK293) -7.03% | outcome (HaCat [1]) | max response (KB-3-1) 3.01% | max response (NIH3T3) -4.92% | outcome (HACAT [2]) | outcome (MCC-13) | outcome (MKL-1) | outcome (MKL-2)

Cc1ccc(C(C)C)c(O)c1
inactive: Potency (PAD) | Potency (PC15) | Potency (PC26) | Potency (PC49) | Potency (SC27B) | Potency (TAB109) | Potency (TAB113) | Potency (TAB165) | Potency (W2) | outcome (CRL-7250) | max response (HEK293) 3.73% | outcome (HaCat [1]) | max response (KB-3-1) 18.3% | max response (NIH3T3) 0.329% | outcome (HACAT [2]) | outcome (MCC-13) | outcome (MCC-26) | outcome (MKL-1) | outcome (MKL-2)

C/C(=C(\CCO)SS/C(CCO)=C(\C)N(C=O)Cc1cnc(C)nc1N)N(C=O)Cc1cnc(C)nc1N
inactive: outcome (CRL-7250) | max response (HEK293) -0.967% | outcome (HaCat [1]) | max response (KB-3-1) -5.06% | max response (NIH3T3) -2.04% | outcome (HACAT [2]) | outcome (MCC-13) | outcome (MKL-1) | outcome (MKL-2)

CCCCOC(=O)c1ccc(N)cc1
inactive: Potency (PAD) | Potency (PC15) | Potency (PC26) | Potency (PC49) | Potency (SC27B) | Potency (TAB109) | Potency (TAB113) | Potency (TAB165) | outcome (CRL-7250) | max response (HEK293) 4.63% | outcome (HaCat [1]) | max response (KB-3-1) 0.229% | max response (NIH3T3) -6.66% | outcome (HACAT [2]) | outcome (MCC-13) | outcome (MKL-1) | outcome (MKL-2)

C[C@@H]1CCC[C@H](C)N1
inactive: Potency (PAD) | Potency (PC15) | Potency (PC26) | Potency (PC49) | Potency (SC27B) | Potency (TAB109) | Potency (TAB165) | Potency (W2) | max response (CRL-7250) 0.393% | max response (HEK293) -9.02% | outcome (HaCat [1]) | max response (KB-3-1) -5.17% | max response (NIH3T3) 4.6% | outcome (HACAT [2]) | outcome (MCC-13) | outcome (MCC-26) | outcome (MKL-1) | outcome (MKL-2)

COc1ccccc1Oc1c(NS(=O)(=O)c2ccc(C(C)(C)C)cc2)nc(-c2ncccn2)nc1OCCO
inactive: Potency (PAD) | Potency (PC15) | Potency (PC26) | Potency (PC49) | Potency (SC27B) | Potency (TAB109) | max response (CRL-7250) -3.53% | max response (HEK293) -4.43% | outcome (HaCat [1]) | max response (KB-3-1) -7.61% | outcome (NIH3T3) | outcome (HACAT [2]) | outcome (MCC-26) | outcome (MKL-1) | outcome (MKL-2)

CC[N+](CC)(CC(=O)Nc1c(C)cccc1C)Cc1ccccc1
inactive: Potency (PAD) | Potency (PC15) | Potency (PC26) | Potency (PC49) | Potency (SC27B) | Potency (TAB109) | Potency (TAB113) | Potency (TAB165) | max response (CRL-7250) -0.938% | max response (HEK293) 3.4% | outcome (HaCat [1]) | max response (KB-3-1) -3.17% | max response (NIH3T3) 1.97% | outcome (HACAT [2]) | outcome (MCC-13) | outcome (MKL-1) | outcome (MKL-2)
